Measurements reported in PubChem BioAssay AID2551 (National Center for Advancing Translational Sciences (NCATS), 2010).
The whole screen tested about 310,000 compounds, of which about 17,000 (5.5%) were called active. Inconclusive results (about 11%) are left out. Calls come from the whole dose curve; as a rule, active = well fitted inhibition curve with a large enough effect; inconclusive = small, poorly fitted or top-dose-only effect, or effect the other way; inactive = no such curve, though single readings can be large or run the other way. The list comes from a sample in which actives are over-represented; it also holds similar structures and randomly drawn compounds.
% is set by controls: 0 for no effect and ±100 for the full control effect; potency is the fitted concentration of half-maximal effect.
Note: nearly all actives have a fitted effect of over 60% in size.

The compounds below were run against Nuclear receptor ROR-gamma (Mus musculus) (UniProt P51450) (assay: qHTS for inhibitors of ROR gamma transcriptional activity). Settings: Drosophila S2 Gal4-RORgamma UAS-luciferase reporter, 20 h; series mostly up to 53.6 µM; activity change, negative = inhibition: at the top concentration.
Chain of Nuclear receptor ROR-gamma (Mus musculus) (P51450 whole entry, looked up, the tested form may be a part): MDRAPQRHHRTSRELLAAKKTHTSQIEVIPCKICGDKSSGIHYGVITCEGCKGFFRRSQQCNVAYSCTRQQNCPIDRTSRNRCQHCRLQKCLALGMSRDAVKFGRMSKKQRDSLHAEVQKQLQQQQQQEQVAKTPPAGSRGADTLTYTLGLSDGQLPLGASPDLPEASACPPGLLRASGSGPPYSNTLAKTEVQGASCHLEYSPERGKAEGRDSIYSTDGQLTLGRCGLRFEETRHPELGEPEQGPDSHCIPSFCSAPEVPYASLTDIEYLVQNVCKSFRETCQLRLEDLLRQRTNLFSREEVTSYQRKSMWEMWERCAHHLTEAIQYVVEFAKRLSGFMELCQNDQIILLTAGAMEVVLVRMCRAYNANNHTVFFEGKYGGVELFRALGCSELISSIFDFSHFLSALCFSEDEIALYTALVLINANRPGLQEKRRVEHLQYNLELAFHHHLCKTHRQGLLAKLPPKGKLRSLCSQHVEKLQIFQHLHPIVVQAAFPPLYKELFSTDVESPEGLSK
In short: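 Stably transfected Drosophila Schneider cells are the test system, with ROR gamma fused to Gal4 and luciferase under UAS control; luminescence is read after 20 hr of 700 uM copper sulfate induction at ambient temperature.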
For `O=C(Nc1ccc2oc(-c3ccccc3F)nc2c1)c1ccco1`, the “activity change, negative = inhibition” value was -3.51% (inactive).
For `COC(=O)c1ccc(NC(=O)c2cc(Cl)ccc2OC)cc1`, the “activity change, negative = inhibition” value was 12.9% (inactive).
With `CCCCN(C)CCCNC(=O)c1cc(-c2cccs2)nc2ccccc12` the “activity change, negative = inhibition” value was -15.9% (inactive).
In the case of `COc1ccccc1N1CCN(S(=O)(=O)c2ccc3c(c2)NC(=O)CS3)CC1`, the “activity change, negative = inhibition” value is reported as 25.3% (inactive).
In the case of `Cc1cccc(NC(=O)/C(=C\c2ccco2)NC(=O)c2ccccc2)c1`, the “activity change, negative = inhibition” value is reported as -0.0873% (inactive).
With `COc1ccc2[nH]c3nc(SCC(=O)NC4CC4)nnc3c2c1` the “activity change, negative = inhibition” value was -8.92% (inactive).
For `Brc1cc(/C=N/n2cnnc2)oc1Br`, the “activity change, negative = inhibition” value was 37.3% (inactive).
For `Cc1nc([N+](=O)[O-])cn1CC(=O)Nc1ccc(Cl)cc1`, the “activity change, negative = inhibition” value was 1.88% (inactive).
In the case of `CC(NC(=O)Nc1ccccc1)c1ccccc1` (stereo not drawn), the “activity change, negative = inhibition” value is reported as -8.38% (inactive).
For `COC(=O)C1=C(C)N(C)C(=S)NC1c1cc(OC)ccc1OC` (stereo not drawn), the Potency was 15.8 µM (active).
`O=C(N/N=C/c1cccc2cccnc12)[C@H]1C[C@@H]1c1ccccc1` was tested, and the Potency was 3.55 µM (active).
With `COc1ccc(-c2nn(-c3ccccc3)cc2/C=C\C(=O)Nc2ccc(C(=O)O)cc2)cc1` the “activity change, negative = inhibition” value was -30.2% (inactive).
For `COc1ccc(C(=O)NC2CC2)cc1OC1CCN(Cc2cnn(C)c2)CC1`, the “activity change, negative = inhibition” value was -7.77% (inactive).
With `CC/C(O)=C1\C(=O)CC(C)(C)CC1=NCCc1nc2ccccc2[nH]1` the “activity change, negative = inhibition” value was 0.887% (inactive).
`COc1ccccc1N1CC(C(=O)Nc2nnc(SCC(=O)NC(C)C)s2)CC1=O` (stereo not drawn) was tested, and the “activity change, negative = inhibition” value was -15.7% (inactive).
In the case of `Nc1ncc(CN2CCCC(C(=O)Nc3ccc(-c4ccco4)cc3)C2)cn1` (stereo not drawn), the “activity change, negative = inhibition” value is reported as -10.1% (inactive).
For `O=S(=O)(c1cccc(Cn2nnc(-c3ccc(F)cc3)n2)c1)N1CCOCC1`, the “activity change, negative = inhibition” value was 40.7% (inactive).
For `COc1ccc(C(=O)CC(=O)c2ccc(C)cc2)c(O)c1`, the Potency was 10 µM (active).
For `COc1ccccc1NC(=O)Nc1nnc(Cc2ccc(F)cc2)s1`, the “activity change, negative = inhibition” value was 7.65% (inactive).
For `O=C(CSc1ccccc1)Nc1nnc(/C=C/c2ccccc2)s1`, the Potency was 20 µM (active).
In the case of `COc1ccc(C(=O)C2CCCN(S(=O)(=O)c3cccc(C)c3)C2)c(C)c1` (stereo not drawn), the “activity change, negative = inhibition” value is reported as 18.4% (inactive).
`CC(C)c1ccc(S(=O)(=O)N2CCN(C(=O)c3ccc(N4CCCC4)c([N+](=O)[O-])c3)CC2)cc1` was tested, and the “activity change, negative = inhibition” value was -24.3% (inactive).
`COc1ccc(Cc2nnc(NC(=O)c3ccc(OC)cc3OC)s2)cc1` was tested, and the “activity change, negative = inhibition” value was 19.7% (inactive).
For `CCC(C)NC(=O)CCCc1ccccc1` (stereo not drawn), the “activity change, negative = inhibition” value was 16.6% (inactive).
In the case of `CCN1CCN(CCNC(=O)c2ccc3c(c2)NC(=O)/C(=C\c2ccc(OC)c(OC)c2)S3)CC1`, the “activity change, negative = inhibition” value is reported as 0.716% (inactive).
In the case of `NS(=O)(=O)c1ccc(NC(=S)NC(=O)c2cccnc2)cc1`, the “activity change, negative = inhibition” value is reported as -3.22% (inactive).
For `CCc1ccccc1NC(=O)c1ccc2snnc2c1`, the “activity change, negative = inhibition” value was -1.7% (inactive).
`COc1ccc(CC(=O)NC(C)CCc2ccccc2)cc1` (stereo not drawn) was tested, and the “activity change, negative = inhibition” value was 16.8% (inactive).
`COc1ccc(C(C)NC(=O)C2CCCC2)cc1` (stereo not drawn) was tested, and the “activity change, negative = inhibition” value was 3.72% (inactive).
In the case of `CN1c2ccccc2-c2nc3ccccc3n2C1c1ccco1` (stereo not drawn), the Potency is reported as 14.1 µM (active).
`O=C(Nc1ccn(Cc2ccccc2)n1)c1cccc(F)c1` was tested, and the “activity change, negative = inhibition” value was -19.5% (inactive).
`CC1(C)Cc2c(sc3nc4n(c(=N)c23)CCCCC4)CO1` was tested, and the “activity change, negative = inhibition” value was 25.8% (inactive).
`Cc1ccc(C(=O)NCC(=O)NCc2cc(=O)n(C)c(=O)n2C)cc1` was tested, and the “activity change, negative = inhibition” value was -10.6% (inactive).
With `Cc1ccc(S(=O)(=O)N2CCN(C(=O)N3CCOCC3)CC2)c(C)c1` the “activity change, negative = inhibition” value was -10.3% (inactive).
With `CCc1ccc2[nH]c(=O)c(Cc3ccccc3)c(O)c2c1` the “activity change, negative = inhibition” value was 14.8% (inactive).
For `Cc1ccc(N/C=C/C(=O)c2ccccc2)cc1C`, the Potency was 0.282 µM (active).
In the case of `COc1cc2[nH]c(=S)n(Cc3ccc(F)cc3)c(=O)c2cc1OC`, the Potency is reported as 1.78 µM (active).
`COc1ccc(-c2cn[nH]c2-c2ccc(OC)cc2)cc1` was tested, and the “activity change, negative = inhibition” value was -17.9% (inactive).
`CC(=O)Nc1ccc(-c2csc(NC(=O)Nc3ccccc3)n2)cc1` was tested, and the “activity change, negative = inhibition” value was 30.4% (inactive).
`O=C(O)CCC(=O)NCc1ccc2[nH]c3c(c2c1)CCCC3` was tested, and the “activity change, negative = inhibition” value was -10.5% (inactive).
`COC(=O)[C@]1(S(=O)(=O)c2ccccc2)C[C@@H]2ON=C(c3ccc(OC)cc3)[C@@H]2C1` was tested, and the “activity change, negative = inhibition” value was 2.22% (inactive).
In the case of `Cc1cc2c(cc1S(=O)(=O)NCc1ccc(Cl)cc1)OCC(=O)N2`, the “activity change, negative = inhibition” value is reported as 6.35% (inactive).
For `CCOC(=O)Nc1sc(C(=O)N(C)C)c(C)c1C(=O)OCC`, the “activity change, negative = inhibition” value was 18.3% (inactive).
For `O=C(NCc1ccccn1)c1cc(Br)ccc1Cl`, the “activity change, negative = inhibition” value was -17% (inactive).
For `N#Cc1ccccc1S(=O)(=O)N1CCN(C(=O)c2cc(-c3ccccc3)nn2-c2ccccc2)CC1`, the “activity change, negative = inhibition” value was -11.5% (inactive).
In the case of `S=c1[nH]cc(-c2ccc(Cl)cc2)n1-c1ccccc1`, the “activity change, negative = inhibition” value is reported as 6.26% (inactive).
`CC(C)Oc1ccc(Cc2n[nH]c(=S)n2Cc2ccccc2)cc1Cl` was tested, and the Potency was 3.98 µM (active).
For `Cn1c(-c2sccc2OCc2cccc(C(F)(F)F)c2)n[nH]c1=S`, the Potency was 4.47 µM (active).
`COc1ccc(C(=O)Nc2ccccc2C(=O)N2CCN(c3ccccc3)CC2)cc1` was tested, and the “activity change, negative = inhibition” value was 13% (inactive).
In the case of `O=C(CCN1C(=O)[C@@H]2Cc3ccccc3CN2C1=O)NCCc1ccccc1`, the “activity change, negative = inhibition” value is reported as -0.45% (inactive).
For `O=C(O)c1ccc2c(=O)n3c(nc2c1)/C(=C/c1ccc(OC(F)F)cc1OC(F)F)CC3`, the “activity change, negative = inhibition” value was 2.65% (inactive).
With `COc1ccc(-n2c(C)csc2=S)cc1` the “activity change, negative = inhibition” value was 13.1% (inactive).
For `CN1CCN(C(=O)c2ccccc2NC(=O)COc2ccccc2Cl)CC1`, the “activity change, negative = inhibition” value was 7.86% (inactive).
